Compound activity: PubChem, several laboratories
In the library only some 4.2% were active in any assay of this set; here they are far more common.
NALP1 inh: inhibitors of NALP1 inflammasome in yeast; S. cerevisiae NALP1/ASC/caspase-1 growth, X-gal OD620, 72 h; inhibition, % at 10 µM; 280,000 tested, 0.61% active; in the data active = inhibition mostly above about 24%, no sharp cut-off; inactive = mostly below about 32%
V-ATPase pH: regulators of yeast V-ATPase proton transport; response, % at 10 µM; AID 504577; S. cerevisiae, pHLuorin cytosolic pH fluorescence; 350,000 tested, 0.37% active; in the data active = response mostly above about 7.3%, no sharp cut-off; inactive = mostly below about 5.4%; also: actives read high
tim10-1 inh: tim10-1 yeast growth inhibition; inhibition, % at 20 µM; S. cerevisiae tim10-1 ts strain growth, BacTiter-Glo, 24 h; 330,000 tested, 2.2% active;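 active = inhibition of at least 40%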;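 also: mutant grown at 25 °C; 0% = DMSO wells with yeast and 100% = wells holding no yeast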
TIM10 inh: TIM10 yeast growth inhibition; S. cerevisiae TIM10 strain growth, BacTiter-Glo luminescence, 24 h; inhibition, % at 10 µM; 330,000 tested, 1.4% active; AID 463195;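 active = inhibition of 40% or more at the single tested concentration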;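 also: wild-type TIM10 isogenic control strain grown at permissive 25 °C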
NLRP3 yeast inh: inhibitors of NALP3 inflammasome in yeast | Yeast reconstituted NLRP3/ASC/caspase-1, beta-gal luminescence, 24 h | inhibition, % at 10 µM | AID 2825 | 330,000 tested, 0.39% active;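 active = inhibition of 50% or more; inactive = inhibition below 50%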;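 also: plate controls were induced DMSO wells for no effect and uninduced yeast grown without galactose for full effect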
tim23-1 inh: tim23-1 yeast growth inhibition; S. cerevisiae tim23-1 growth, BacTiter-Glo luminescence, 24 h; 330,000 tested, 1.3% active; AID 463212; inhibition, % at 20 µM;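 active = growth inhibition of the mutant yeast at or above 50%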;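 also: temperature-sensitive mutant grown at 25 °C; plate controls were DMSO-treated mutant yeast for no effect and medium wells lacking yeast for full effect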
* = called active by the depositor.

`COc1ccc(-c2nc(CS(=O)CC(=O)NC3CCCc4ccccc43)c(C)o2)cc1OC` (stereo unspecified) gave NALP1 inh -16.8, V-ATPase pH -2.6, tim10-1 inh 14.7, TIM10 inh 15.3, NLRP3 yeast inh 9.8 and tim23-1 inh 16.2.
`CN1CCN(c2nc(-c3ccc(Br)cc3)nnc2-c2ccccc2)CC1` gave NALP1 inh 0.9, V-ATPase pH 7.4, tim10-1 inh 19.4, TIM10 inh 16.6, NLRP3 yeast inh 2.6 and tim23-1 inh 42.9.
O=C(CCN1CCC(c2ccccc2)C1)c1ccccc1 (stereo unspecified) was read as NALP1 inh 22.9*, V-ATPase pH -0.7, tim10-1 inh 9.4, TIM10 inh -16.0, NLRP3 yeast inh 36.2 and tim23-1 inh 15.3.
Screening Cc1occc1-c1nnc(SCC(=O)Nc2ccccc2-c2ccccc2)n1C returned NALP1 inh -17.4, V-ATPase pH -2.4, tim10-1 inh 22.0, TIM10 inh 0.1, NLRP3 yeast inh 9.5 and tim23-1 inh 6.7.
For N#Cc1ccc(S(=O)(=O)N2CCN(CC(=O)Nc3ccccc3C(=O)NC3CC3)CC2)cc1 the results were V-ATPase pH 1.6, tim10-1 inh -3.7, TIM10 inh 7.4, NLRP3 yeast inh 11.0 and tim23-1 inh 8.2.
For OCCN1CCN(c2ncnc3ccc(Br)cc23)CC1 the results were NALP1 inh 32.2*, V-ATPase pH -4.6, tim10-1 inh -0.2, TIM10 inh -1.5, NLRP3 yeast inh 19.3 and tim23-1 inh 6.6.
For C=CCN1/C(=C(\C#N)C2=NS(=O)(=O)c3ccccc32)N(C)c2ccccc21 the results were NALP1 inh 18.0, V-ATPase pH 24.1*, tim10-1 inh 12.2, TIM10 inh -3.6, NLRP3 yeast inh -4.4 and tim23-1 inh 17.1.
Screening Cc1[nH]c2ccccc2c1NC(=O)CN1CCN(c2cccc(C(F)(F)F)c2)CC1 returned NALP1 inh 38.8, V-ATPase pH 2.1, tim10-1 inh 24.5, TIM10 inh 21.0, NLRP3 yeast inh 10.0 and tim23-1 inh 5.6.
Screening CCN1CCN(C(=S)Nc2ccc(Cl)c(Cl)c2)CC1 returned NALP1 inh 50.8*, V-ATPase pH -2.6, tim10-1 inh -3.7, TIM10 inh 3.6, NLRP3 yeast inh 7.8 and tim23-1 inh 12.1.
O=S(=O)(c1ccc(Br)s1)N1CCC(Cc2ccccc2)CC1 was read as NALP1 inh 23.6, V-ATPase pH 0.0, tim10-1 inh 20.9, TIM10 inh 20.8, NLRP3 yeast inh 21.8 and tim23-1 inh 13.1.
`Cc1noc(C)c1COC(=O)[C@@H](NC(=O)c1ccccc1)C(C)C` gave NALP1 inh 23.7*, V-ATPase pH -1.6, tim10-1 inh 5.8, TIM10 inh 5.8, NLRP3 yeast inh 16.0 and tim23-1 inh 17.6.
For O=C(Nc1ccccc1Cl)c1ccc(Cl)cc1Cl the results were NALP1 inh -15.8, V-ATPase pH -0.1, tim10-1 inh -2.9, TIM10 inh 3.9, NLRP3 yeast inh -4.0 and tim23-1 inh 2.9.
For CCN(Cc1ccccc1)C(=O)C1CCN(c2ncnc3c2nc2n3CCCCC2)CC1 the results were NALP1 inh 12.3, V-ATPase pH -3.8, tim10-1 inh 17.7, TIM10 inh 7.5, NLRP3 yeast inh 6.0 and tim23-1 inh 13.5.
CC(=O)Nc1ccc(-c2cc(NC(C)=O)n(-c3ccccc3)n2)cc1 was read as NALP1 inh 34.8, V-ATPase pH 2.3, tim10-1 inh -17.6, TIM10 inh -3.9, NLRP3 yeast inh 2.4 and tim23-1 inh -12.3.
`COC(=O)N/N=C/c1ccc([N+](=O)[O-])o1` gave NALP1 inh 2.7, V-ATPase pH 2.6, tim10-1 inh 20.0, TIM10 inh 6.4, NLRP3 yeast inh -2.4 and tim23-1 inh 22.3.
Screening CC(=O)c1c(C)n([O-])c2ccc(C)cc2[n+]1=O returned NALP1 inh 0.5, V-ATPase pH 3.4, tim10-1 inh 1.2, TIM10 inh 3.0, NLRP3 yeast inh -1.8 and tim23-1 inh -1.4.
For COc1ccccc1C(=O)Nc1ccc(S(=O)(=O)N2CCCC2)cc1 the results were NALP1 inh -5.4, V-ATPase pH -1.9, tim10-1 inh 27.1, TIM10 inh 37.1, NLRP3 yeast inh 27.9 and tim23-1 inh 22.0.
Screening Cc1cc(C)cc(N(C(=O)c2csnn2)C(C(=O)NC(C)(C)C)c2cccnc2)c1 (stereo unspecified) returned NALP1 inh 23.1*, V-ATPase pH -0.2, tim10-1 inh -2.0, TIM10 inh 7.4, NLRP3 yeast inh 0.4 and tim23-1 inh -1.9.
CN(C(=O)COC(=O)c1ccc2c(c1)OCO2)C1CCS(=O)(=O)C1 (stereo unspecified) was read as NALP1 inh 31.5, V-ATPase pH 23.4*, tim10-1 inh -1.4, TIM10 inh -1.7, NLRP3 yeast inh -8.9 and tim23-1 inh 5.1.
CS(=O)(=O)N(CC(=O)Nc1ccc(S(=O)(=O)N2CCOCC2)cc1)c1cccc(F)c1 was read as NALP1 inh -3.7, V-ATPase pH 8.9, tim10-1 inh -2.7, TIM10 inh -7.0, NLRP3 yeast inh 10.3 and tim23-1 inh 8.4.
Screening CCCC(=O)NC(c1ccc(OC)cc1)c1ccc2cccnc2c1O (stereo unspecified) returned NALP1 inh 4.7, V-ATPase pH -2.2, tim10-1 inh 33.7, TIM10 inh 20.9, NLRP3 yeast inh 3.2 and tim23-1 inh 20.8.
COc1ccc(CCNC(=O)CCc2nc3ccccc3[nH]2)cc1OC was read as NALP1 inh 6.8, V-ATPase pH 14.3*, tim10-1 inh -1.9, TIM10 inh -1.8, NLRP3 yeast inh -3.1 and tim23-1 inh -5.2.
For O=C(c1ccc(Oc2ccc([N+](=O)[O-])cc2)cc1)N1CCCCCC1 the results were V-ATPase pH 6.9, tim10-1 inh 28.9, TIM10 inh 5.0, NLRP3 yeast inh 42.4 and tim23-1 inh 33.7.
Cc1ccc(S(=O)(=O)N2CCOCC2)cc1NC(=O)CNc1ccccc1N1CCCC1=O was read as V-ATPase pH 22.0*, tim10-1 inh 13.9, TIM10 inh 1.1, NLRP3 yeast inh 9.1 and tim23-1 inh 7.6.
Screening CCOC(=O)n1c(SCC(N)=O)nc2ccccc21 returned NALP1 inh 26.1*, V-ATPase pH 0.7, tim10-1 inh 10.4, TIM10 inh 5.5, NLRP3 yeast inh 1.7 and tim23-1 inh 6.2.
C/C(=N\Nc1ncc(Cl)cc1Cl)c1ccccn1 was read as NALP1 inh 44.6* and V-ATPase pH 3.9.
CCN(CC)CCN(Cc1cc2cc3c(cc2[nH]c1=O)OCCO3)C(=S)NCCCN(C)C was read as NALP1 inh 44.2*, V-ATPase pH 2.7, tim10-1 inh -27.6, TIM10 inh -17.9, NLRP3 yeast inh 26.4 and tim23-1 inh -11.5.
`COc1ccc(N(C)C(=O)c2ccc3c(Cl)c4c(nc3c2)CCCC4)c(OC)c1` gave NALP1 inh 18.1, V-ATPase pH -1.8, tim10-1 inh 25.0, TIM10 inh 14.7, NLRP3 yeast inh 3.5 and tim23-1 inh 44.2.
Screening CCc1ccc(NC(=O)C2CCC(CNC(=O)[C@@H]3Cc4ccccc4CN3)CC2)cc1 (stereo partly specified) returned NALP1 inh 33.5*, V-ATPase pH 12.2, tim10-1 inh 16.7, TIM10 inh -7.5, NLRP3 yeast inh 5.2 and tim23-1 inh 7.7.
